Among the data in PubChem BioAssay are composite z-score and z-score values, retold here.

Test [1] relates to XIP peptide (Xip251-270) binding. The test can be described thus: small-molecule binders of XIP peptide, primary screen, biochemical, small-molecule microarray, fluorescence 635/667 nm, 0.1 µg/mL protein (AID 1182). As to conditions: fluorescent protein binding, 635 nm, higher = more signal, called active from +8 up or from −8 down.
The subject of another test is XIP peptide (Xip251-270). The test can be described thus: small-molecule binders of XIP peptide, primary screen, biochemical, small-molecule microarray, fluorescence 635/667 nm, 0.5 µg/mL protein (AID 1183). As to conditions: small-molecule microarray binding, fluorescence 635 nm; higher = more signal.
A short description of test [2]: Plasmodium falciparum growth inhibition, primary screen, strain 3D7, DAPI fluorescence, 100 nL (AID 1184).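 Also: parasites grown inside human red blood cells in medium with human serum.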 As to conditions: P. falciparum 3D7 growth, 3 d, higher = more signal.
The target of test [3] is Homeobox protein Hox-A13 (Mus musculus) (UniProt Q62424). Kind of test: inhibitors of HoxA13-DNA binding, primary screen, biochemical, fluorescence polarization, labeled oligonucleotide (AID 1185). As to conditions: 15 min, higher = more signal, called active from +8 up or from −8 down. For orientation: Fluorescence polarisation rises when a labelled molecule tumbles more slowly, as on binding a larger partner.
Homeobox protein Hox-A13 (Mus musculus), sequence (Q62424 whole entry, looked up): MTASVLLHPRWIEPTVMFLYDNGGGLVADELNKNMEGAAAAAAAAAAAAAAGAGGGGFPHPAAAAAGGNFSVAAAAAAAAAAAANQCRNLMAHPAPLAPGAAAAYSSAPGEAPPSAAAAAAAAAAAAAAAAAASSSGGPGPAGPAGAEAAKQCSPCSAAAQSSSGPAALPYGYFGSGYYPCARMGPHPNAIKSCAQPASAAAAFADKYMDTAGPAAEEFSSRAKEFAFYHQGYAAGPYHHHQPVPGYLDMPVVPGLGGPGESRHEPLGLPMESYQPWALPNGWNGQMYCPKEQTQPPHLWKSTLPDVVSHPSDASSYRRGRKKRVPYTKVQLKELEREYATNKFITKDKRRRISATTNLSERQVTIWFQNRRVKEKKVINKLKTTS

Test [4] in a line: inhibitors of hydroxyurea-induced Chk1 phosphorylation, primary screen, imaging, HeLa, phospho-Chk1 antibody, percent positive cells (AID 1186). As to conditions: hydroxyurea-induced phospho-Chk1 immunofluorescence imaging, higher = more signal.
Test [5] is described as follows: inhibitors of hydroxyurea-induced Chk1 phosphorylation, primary screen, imaging, HeLa, phospho-Chk1 nuclear intensity (AID 1187). As to conditions: hydroxyurea-induced phospho-Chk1 immunofluorescence imaging, higher = more signal.

Calls of active or inactive are those of the source. Unless noted, no rule for the calls is given here.

Consider `COCCOC(=O)N1C(=O)[C@@]2(c3cc(C#Cc4ccc(OC)cc4)ccc31)[C@H](C(=O)N1CCN(c3ncccn3)CC1)[C@H]1C(=O)O[C@H](c3ccccc3)[C@H](c3ccccc3)N1[C@@H]2c1ccccc1OCCO`, for which the composite z-score was -0.148 (inactive) in test [1] and 0.561 in the test on XIP peptide (Xip251-270). Besides, the z-score in test [2] was -1.51; in test [3], -0.114 (inactive); in test [4], -0.019 (inactive); in test [5], -0.0377 (inactive).

Consider `C[C@]1(C(=O)NC2CC2)c2ccccc2C(=O)N(Cc2ccc(OC(F)(F)F)cc2)[C@H]1c1ccc(CO)cc1`, for which the composite z-score in test [1] was 0.282 (inactive); in the test with XIP peptide (Xip251-270) it was -0.923. The z-score in test [2] is 0.516; in test [3], -3.59 (inactive); in test [4], -0.0307 (inactive); in test [5] it was -0.521 (inactive).

Turning to `O=C1c2ccccc2[C@@]2(Cc3ccccc3N(C3CC3)C2=O)[C@H](c2ccc(CO)cc2)N1C1CCCCC1`, the values for the composite z-score (in test [1]; in the test with XIP peptide (Xip251-270)) were -0.241 (inactive) and -0.76, respectively. Moreover, the z-score in test [2] was -0.323; in test [3], -2.14 (inactive); in test [4], 0.353 (inactive); in test [5] it was 0.349 (inactive).

On to `CCOC(=O)C[C@H]1[C@H](OC(=O)c2ccccc2-c2ccccc2)[C@@H](NC(=O)c2ccc3ccccc3n2)c2cc(OCCCO)ccc2N1C(=O)c1ccc2ccccc2n1`, for which the composite z-score in test [1] is 0.123 (inactive); in the test on XIP peptide (Xip251-270), 0.309. Further, the z-score is -0.456 in test [2], -1.53 (inactive) in test [3], -0.492 (inactive) in test [4] and -0.588 (inactive) in test [5].

As to `CCOC(=O)C1=C[C@@H](c2ccccc2)N(S(=O)(=O)c2ccc(C)cc2)[C@H]1c1cccc(Cl)c1`, the composite z-score is 0.526 (inactive) in test [1] and 0.803 in the test on XIP peptide (Xip251-270). Moreover, the z-score in test [2] is -2.03; in test [3], 0.587 (inactive); in test [4], 0.289 (inactive); in test [5] it was 0.284 (inactive).

With `COCCOC(=O)N1C(=O)[C@@]2(c3cc(C#CC4=CCCCC4)ccc31)[C@H](c1ccccc1OCCO)N1[C@H](c3ccccc3)[C@H](c3ccccc3)OC(=O)[C@H]1[C@@H]2C(=O)N1CCc2cc(OC)c(OC)cc2C1`, the composite z-score in test [1] is 3.26 (inactive); in the test on XIP peptide (Xip251-270), 0.717. The z-score in test [2] is -1.68; in test [3], 2.38 (inactive); in test [4], 0.0575 (inactive); in test [5], 0.139 (inactive).

As to `Cc1ccc(F)cc1S(=O)(=O)N[C@@H]1CCN(Cc2ccc(Oc3ccccc3)cc2)C1`, the composite z-score in test [1] is 0.401 (inactive); in the test on XIP peptide (Xip251-270), -0.0723. Moreover, the z-score was -0.954 in test [2], -5.64 (inactive) in test [3], 0.659 (inactive) in test [4] and 0.735 (inactive) in test [5].

In the case of `CCOC(=O)C[C@H]1[C@H](OC(=O)c2ccccc2-c2ccccc2)[C@@H](NC(=O)CC(C)C)c2cc(OCCCO)ccc2N1C(=O)c1ccc2ccccc2n1`, the composite z-score was 2.34 (inactive) in test [1] and 0.0366 with XIP peptide (Xip251-270). In addition, the z-score was 1.65 in test [2], -3.94 (inactive) in test [3], 0.222 (inactive) in test [4] and -0.537 (inactive) in test [5].

`O=C1O[C@@H](c2ccccc2)[C@@H](c2ccccc2)N2[C@@H](c3ccccc3OCCO)[C@]3(C(=O)Nc4ccc(C#CCCO)cc43)[C@@H](C(=O)N3CCN(c4ncccn4)CC3)[C@H]12`: the figures for the composite z-score (in test [1]; with XIP peptide (Xip251-270)) were 0.665 (inactive) and 0.617, respectively. The z-score in test [2] was -2.05; in test [3] it was -1.33 (inactive); in test [4], -0.0995 (inactive); in test [5], 0.113 (inactive).

As for `COCC(=C=CC[C@H](O)c1ccc(OCCO)cc1)C[C@H](O)COCc1ccccc1`, the results for the composite z-score (in test [1]; in the test with XIP peptide (Xip251-270)) were -0.0114 (inactive) and 0.698, respectively. Further, the z-score is -2.74 in test [2], -5.25 (inactive) in test [3], -0.364 (inactive) in test [4] and 0.19 (inactive) in test [5].

As to `CN(C)CCCNC(=O)[C@@]1(c2ccc([N+](=O)[O-])cc2)CC(=O)N(CC23CC4CC(CC(C4)C2)C3)[C@@H]1c1ccc(CO)cc1`, the composite z-score in test [1] was 1.13 (inactive); in the test with XIP peptide (Xip251-270), 0.843. Besides, the z-score in test [2] is -2.4; in test [3], 7.52 (inactive); in test [4] it was -0.451 (inactive); in test [5], -0.75 (inactive).

Regarding `COC(=O)[C@@]1(Cc2ccccc2)[C@H]2c3cc(C(=O)N4CCCC4)n(C[C@H](O)CO)c3C[C@H]2CN1C(=O)c1ccccc1`, the composite z-score in test [1] was 0.484 (inactive); with XIP peptide (Xip251-270) it was -0.487. In addition, the z-score in test [2] was -1.02; in test [3] it was -5.19 (inactive); in test [4] it was 0.905 (inactive); in test [5], 0.777 (inactive).

Take `Cc1ccc(S[C@]2(C(=O)NCc3ccccc3)CC(=O)N(C(C)C)[C@@H]2c2ccc(CO)cc2I)cc1`: the composite z-score in test [1] is 1.17 (inactive); in the test on XIP peptide (Xip251-270) it was 0.809. The z-score in test [2] was 0.257; in test [3] it was -2.88 (inactive); in test [4], 0.422 (inactive); in test [5], 0.953 (inactive).

Consider `C=C(CCCC)/C(=C/C[C@@H](OC(=O)c1ccncc1)c1cccc(OCCO)c1)c1cnc2ccccc2c1`, for which the figures for the composite z-score (in test [1]; with XIP peptide (Xip251-270)) were 0.389 (inactive) and 0.405, respectively. Further, the z-score was -3.03 in test [2], -3.72 (inactive) in test [3], -0.403 (inactive) in test [4] and -0.342 (inactive) in test [5].

As for `COC(=O)C(CC#Cc1ccc2c(c1)[C@]1(C(=O)N2)[C@H](C(=O)O)[C@H]2C(=O)O[C@H](c3ccccc3)[C@H](c3ccccc3)N2[C@@H]1c1ccccc1OCCO)C(=O)OC`, the composite z-score in test [1] was 0.341 (inactive); in the test with XIP peptide (Xip251-270) it was 0.853. The z-score in test [2] was -2.06; in test [3] it was -6.38 (inactive); in test [4] it was -0.244 (inactive); in test [5], -0.674 (inactive).

`COCCCNC(=O)[C@@H]1c2ccccc2C(=O)N(Cc2ccccc2C(F)(F)F)[C@H]1c1ccc(CO)cc1`: the values for the composite z-score (in test [1]; in the test with XIP peptide (Xip251-270)) were 0.348 (inactive) and -0.149, respectively. Moreover, the z-score was 0.226 in test [2], -1.82 (inactive) in test [3], -0.477 (inactive) in test [4] and -0.593 (inactive) in test [5].

`O=C(O)[C@H](Cc1ccccc1)n1cc(-c2ccccn2)nn1`: the composite z-score was 0.355 (inactive) in test [1] and 0.32 in the test on XIP peptide (Xip251-270). The z-score in test [2] is 0.214; in test [3] it was -0.876 (inactive); in test [4], 0.721 (inactive); in test [5], 0.662 (inactive).
